ST2 inh = blocks human ST2 binding to IL-33; AlphaLISA ST2-Fc/biotin-IL-33 interaction, 1 h; inhibition, % for hits at 17 µM; Q01638; 78,000 compounds, 2.3% hits; AID 1259354; in the data active = inhibition above about 30%
Target sequence (Q01638 whole entry, looked up): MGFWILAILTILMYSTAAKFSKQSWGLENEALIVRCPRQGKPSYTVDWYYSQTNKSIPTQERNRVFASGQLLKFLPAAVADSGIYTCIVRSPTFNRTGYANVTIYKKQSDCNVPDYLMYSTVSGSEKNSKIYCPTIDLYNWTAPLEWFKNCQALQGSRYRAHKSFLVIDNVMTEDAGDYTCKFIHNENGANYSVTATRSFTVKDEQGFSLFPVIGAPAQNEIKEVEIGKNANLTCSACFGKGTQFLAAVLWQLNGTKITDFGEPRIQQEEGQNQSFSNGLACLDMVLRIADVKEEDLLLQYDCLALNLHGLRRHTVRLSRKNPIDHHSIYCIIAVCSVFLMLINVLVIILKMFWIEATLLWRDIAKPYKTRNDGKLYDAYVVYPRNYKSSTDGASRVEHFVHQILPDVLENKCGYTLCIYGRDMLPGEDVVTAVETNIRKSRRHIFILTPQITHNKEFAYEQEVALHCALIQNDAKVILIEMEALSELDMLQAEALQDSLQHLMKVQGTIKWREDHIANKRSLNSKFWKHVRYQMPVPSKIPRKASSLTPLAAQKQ
Of the large screens only hits and unclear results are named; the others gave an inactive call; ! = not confirmed by another sample. The entries come from a sample that favours hits as a whole.

CCOc1ccc(-n2c(SCC(=O)N3CCCC3)nc3c(c2=O)SCC3)cc1	none
CC(C)C(NC(=O)c1ccco1)C(=O)O (stereo not given)	ST2 inh 32.0%
Cc1ccsc1C(CNC(=O)c1cn2c(n1)CNCC2)N(C)C (stereo not given)	none
COc1ccc(NCCNC(=O)c2ccc(Cl)cc2)c([N+](=O)[O-])c1	ST2 inh 32%
Cc1ccc(N=C2NC(=O)C(Cc3ccccc3)S2)cc1 (stereo not given)	none
Cc1ccc(S(=O)(=O)Nc2ccccc2C(=O)OCc2nc3ccccc3s2)cc1	none
CCOc1ccc(C2CC(c3ccc(Cl)cc3)n3nc(N)nc3N2)cc1 (stereo not given)	none
CCOC(=O)c1c(NC(=O)c2noc3c2CC(C(C)(C)C)CC3)sc(C)c1C (stereo not given)	none
O=C(c1ccc2c(c1)C1C=CCC1C(c1ccc([N+](=O)[O-])cc1)N2)N1CCCCCC1 (stereo not given)	ST2 inh 40.0%
CCOc1ccccc1/C=C1\N=C(c2ccc(OC)c([N+](=O)[O-])c2)OC1=O	none
Cc1nnc(NC(=O)Nc2ccccc2)s1	none
Cc1cccc(-c2nc(SC3CC(=O)N(c4ccc(C)c(Cl)c4)C3=O)n[nH]2)c1 (stereo not given)	none
CC(Oc1ccc(Cl)cc1Cl)C(=O)Nc1cccc([N+](=O)[O-])c1 (stereo not given)	ST2 inh 30%
O=C(CN1C(=O)S/C(=C\C=C\c2ccccc2)C1=O)Nc1ccc(C(=O)O)cc1	ST2 inh 32.0%
COc1ccc(C2=Nn3c(nnc3-c3ccccc3)SC2)cc1	none
COc1ccc(C=NCCN=Cc2ccc(OC)cc2)cc1	none
COc1ccc(C(=O)N2CC[C@@H](CC(=O)O)[C@@H](CCN3CCCN(C(C)=O)CC3)C2)cc1	ST2 inh 39%
CCN(CC)C(=O)C1CCCN(Cc2cc(OC)ccc2OC)C1 (stereo not given)	none
CCOc1ccc(S(=O)(=O)Nc2cc([N+](=O)[O-])ccc2OC)c2cccnc12	none
CN1C[C@@H](NC(=O)Nc2cccc(F)c2)C[C@H]1c1nc(-c2ccc(F)cc2)no1	ST2 inh 36%
COc1ccc(C(=O)N2CCCCCC2)cc1OC	none
COc1ccc(Cl)cc1NC(=O)c1cc(-c2ccco2)on1	none
CCN(CC)C(=O)c1ccc(Cl)c(NC(=O)C[C@@H]2C[C@@H]3C=C[C@H]2C3)c1	none
Clc1cccc(CN2CCCCCC2)c1	none
CC(CCn1cccn1)n1ccnc1-c1ccccc1C(=O)O (stereo not given)	none
COc1ccc(F)c(-c2nc(CN3CCN(CCCO)CC3)c(C)o2)c1	none
Oc1ccccc1-c1nnc2n1N=C(c1ccc(Cl)cc1)CS2	none
Cc1ccc(N(CC(=O)O)S(C)(=O)=O)cc1C	none
O=C(N[C@H]1CCN2C(=O)c3cc(-c4cccc(C(F)(F)F)c4)ccc3NC(=O)[C@@H]2C1)c1ccncc1	none
COc1cccc(-c2nc3cc(N=Cc4ccc([N+](=O)[O-])cc4)ccc3o2)c1	none
CCOC(CNC(=O)c1sc2ncn(CC(=O)N(CC)CC)c(=O)c2c1C)OCC	none
O=C(CN1C(=O)/C(=C\c2ccc(Cl)cc2)Sc2ccccc21)NCCN1CCOCC1	ST2 inh 30.0%
Cc1cccc(C2=N/C(=C\c3cccc(C(F)(F)F)c3)C(=O)O2)c1	ST2 inh 32%
COc1cc(OC)c(OC)cc1/C=C1\N=C(c2ccc(OC)c([N+](=O)[O-])c2)OC1=O	none
COCCNc1nc2c(c(=O)n(C)c(=O)n2C)n1Cc1cccc(Br)c1	none
c1cnc(N2CCCCCCC2)c(CNCc2nc3ccccc3[nH]2)c1	none
COc1ccc(C(=O)N2C[C@@H]3C[C@H](C2)c2ccc(NC(=O)c4ccccc4)c(=O)n2C3)cc1	none
Cc1cc(C)n(-c2ccccc2)n1	none
COc1ccc(CNC(=O)COc2cc(C)c(Br)c(C)c2)cc1	none
COc1ccc(CNC(=O)NCCc2nc3cccnc3n2Cc2ccccc2)cc1	ST2 inh 63%
CCCCn1c(C)nc2c(sc3nc4c(cc32)COC(C)(C)C4)c1=O	none
OCCN(Cc1ccccc1)Cc1ccccc1	none
Cc1nn(-c2ccccc2)c2c1C(c1ccc([N+](=O)[O-])o1)C(C#N)=C(N)O2 (stereo not given)	ST2 inh 39.0%
CCc1ccc(CN2CCCC(CO)C2)cc1 (stereo not given)	none
Fc1ccccc1OCCN1CCNCC1	none
CC(C)c1ccc(C(=O)CSc2ncn[nH]2)cc1	ST2 inh 30.0%
Cc1ccc(N=Cc2nc(-c3ccc(Br)cc3)oc2O)c(C)c1	none
COc1cc(C2=N/C(=C\C=C\c3ccccc3)C(=O)O2)cc(OC)c1OC	ST2 inh 30%
O=C(NC1CCCCCCC1)C1CCCN1S(=O)(=O)c1cccc2nsnc12 (stereo not given)	ST2 inh 33.0%
Cc1cc([N+](=O)[O-])nn1C(=O)Cc1ccccc1	none
CN(CC(=O)NCc1ccccc1F)Cc1nc2ccccc2n1C	none
Cc1nn(-c2ccccn2)c2c1C(=O)/C(=C\Nc1ccccc1Cl)CC2	ST2 inh 31.0%
CCCCNC(=O)CN1C(=O)/C(=C\c2ccc(Cl)cc2)Sc2ccccc21	none
NC(=O)CCNC(=O)C1=C[C@@H](NC(=O)Cc2cccs2)[C@@H](O)[C@H](O)C1	none
COc1ccc2cc3cc(C(=O)N4CCN(C)CC4)sc3nc2c1	none
CN(C(=O)c1ccsc1)C(Cc1ccccc1)C1CCN(C(=O)c2ccc3[nH]ccc3c2)CC1 (stereo not given)	none
CC(C)NC(=O)c1cc(-c2ccc(Cl)c(Cl)c2)on1	none
Cc1cccc(N2CCN(C(=O)c3cc(Cn4ccnc4C(C)C)[nH]n3)CC2)n1	none
COc1cc(NC(=O)c2sc3nc(-c4ccc(F)cc4)ccc3c2N)cc(OC)c1OC	none
CC(C)N1C(=O)c2ccccc2C1C(=O)NC1CCCCCCC1 (stereo not given)	none
O=C(CNS(=O)(=O)c1cccs1)NCc1cccnc1	ST2 inh 79.0%
CCOc1cc2c(cc1OCC)C1C(C(=O)NC3CCCCC3)c3ccccc3C(=O)N1CC2 (stereo not given)	none
COc1ccc(OC)c(NC(=O)c2ccccc2Br)c1	none
COc1cc(NC(=S)N[C@H]2CO[C@H]3[C@@H]2OC[C@H]3OC(=O)Nc2cccc(C(C)=O)c2)cc(OC)c1	none
CCc1ccc(S(=O)(=O)NCc2nc3cccnc3n2Cc2ccc(C)cc2)cc1	none
CN1C[C@@H](NS(=O)(=O)c2ccccc2)C[C@H]1c1nc(-c2ccccc2)no1	none
CN(Cc1ccco1)C(=O)CN1C(=O)/C(=C\c2ccc(C(F)(F)F)cc2)Sc2ccccc21	ST2 inh 31%
Nc1ccc(-c2nnc(-c3ccc(N)cc3)o2)cc1	ST2 inh 37.0%
COC(=O)[C@@H]1Cc2nc[nH]c2CN1Cc1cccs1	none
COc1ccccc1/C=C/C1=NC(=C\c2ccc(Cl)cc2)/C(=O)O1	none
O=C(CCC1(Cc2cccc3ccccc23)CCC(=O)N1)NCc1cc2ccccc2s1 (stereo not given)	none
Cc1ccc(CNC(=O)CCc2nc3sc4c(c3c(=O)[nH]2)CCCC4)cc1	none
N#CSC(C#N)Cc1cccc([N+](=O)[O-])c1 (stereo not given)	ST2 inh 37%
Cc1cccc2[nH]c(CCN(C)C(=O)CC3C(=O)NCCN3CC(C)C)nc12 (stereo not given)	none
COc1cccc(Nc2nc(-c3cccnc3)nc3ccccc23)c1	none
Cc1cc(C)nc(NS(=O)(=O)c2ccc(NC(=O)c3ccoc3C)cc2)n1	none
COc1cc(NC(=S)N[C@H]2CO[C@H]3[C@@H]2OC[C@H]3OC(=O)Nc2ccc(C(C)=O)cc2)cc(OC)c1	none
N/C(=N/OC(=O)N1c2ccccc2Sc2ccccc21)c1cccc([N+](=O)[O-])c1	none
CCOc1ccccc1/C=C1\N=C(c2ccc(Cl)cc2)OC1=O	none
COc1ccc(Nc2nnc(-c3ccc(C)c(S(=O)(=O)N(C)C)c3)c3ccccc23)cc1	none
O=C(c1csc(-c2cccnc2)n1)N1C[C@@H]2[C@@H]3CC[C@@H](C3)[C@@H]2C1	none
COC(=O)C1=C(NC(=O)c2cc(C)cc(C)c2)CCS1	ST2 inh 50.0%
CC1(O)c2ccccc2C(=O)N1Cc1ccccc1 (stereo not given)	none
C=CCNc1ccccc1C(=O)N(Cc1c(C)nn(C)c1C)C(C)C	none
CN(Cc1ccccc1)C(=O)CSc1c2c(nc3ccccc13)CCC2	none
COc1cc(/C=C/CO)ccc1O[C@@H]1O[C@H](CO)[C@@H](O)[C@H](O)[C@H]1O	none
CCOc1ccc2c(=O)c(-c3ccccc3OC)coc2c1	none
Cn1c(CSc2nc3ccccc3o2)nc2ccccc21	none
O=C1CSC(c2cccc(Cl)c2Cl)N1c1ccccn1 (stereo not given)	none
OCCNc1cc(-c2nccc(C3CCCC3)n2)c2cc[nH]c2n1	none
O=C(Nc1cccc2ncccc12)c1cccs1	none
CCOc1ccc(-c2nc3s/c(=C\c4ccc(Cl)cc4)c(=O)n3n2)cc1	none

Source: PubChem BioAssay (Paczesny and Yang Labs, IUPUI and University of Michigan)
